Measurements published in PubChem BioAssay (NCI).
About 83,000 compounds went through this panel and 20% of them were active in at least one assay; those are over-represented in the sample as a whole.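 Single-dose data. Exposure time 48 hours. Values below 10 considered active.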 Activity calls are given as the source filed them.

Test system: MDA-MB-468 breast
Assay: NCI-60 one-dose screen, 48 h (100 = growth as untreated, 0 = no growth, -100 = all killed)
Details: 10 µM unless noted

Row | Structure (SMILES) | growth
1 | [O-][n+]1ccccc1CCN(O)CCc1cccc[n+]1[O-] | 110% (inactive)
2 | CC(=O)Nc1nc(C(=O)N2N=C(C)/C(=C/c3cccs3)C2=O)cs1 | 103% (inactive)
3 | CC/C=C\C[C@H](O)C/C=C1/C(=O)C=C[C@@]1(C)C/C=C\CCCC(=O)OC | 105% (inactive)
4 | Cc1cc(/C=C2\SC(=Nc3ccccc3)N(C3CCCC3)C2=O)c(C)n1-c1ccc(Cl)cc1 | -84.2% (active)
5 | CC(C)(C)CC(N)=O | 101% (inactive)
6 | Cc1cc2nc3c4ccccc4n(CCN(C)C)c3nc2cc1C | -12.1% (active)
7 | C=C(C)[C@@H]1CC[C@]2(C(=O)OC)CC[C@]3(C)[C@H](CC[C@@H]4[C@@]5(C)C/C(=C/NC(N)=S)C(=O)C(C)(C)[C@@H]5CC[C@]43C)[C@@H]12 | 103% (inactive)
8 | N#Cc1cc2[nH]c3ccc(OC(F)(F)F)cc3c2oc1=O | 95.2% (inactive)
9 | Cc1ccc2nc3c(cc2c1)CSc1nnc(-c2ccc[nH]c2=S)n1N3 | 111% (inactive)
10 | CCS(=O)(=O)N[C@@H]1O[C@H](COC(C)=O)C(OC(C)=O)[C@H](OC(C)=O)C1OC(C)=O (stereo partly specified) | 100% (inactive)
11 | C[C@]12CC[C@@H]3c4ccc(O)cc4CC[C@H]3[C@@H]1CC[C@@H]2NS(=O)(=O)c1ccc(C(F)(F)F)cc1 | 53% (inactive)
12 | O=C(C[n+]1ccccc1)c1ccc2ccccc2c1 | 88.1% (inactive)
13 | C/C(=C(/C)C1CC1CCN(C(=O)c1ccccn1)S(=O)(=O)c1ccc(C)cc1)C1CCCCC1 (stereo unspecified) | 75.7% (inactive)
14 | Cc1nnc(N/N=C/c2ccc([N+](=O)[O-])o2)[nH]c1=O | 31.2% (inactive)
15 | Cc1ccc(N(CC(=O)Nc2ccc(S(=O)(=O)N3CCC(N4CCCC4)CC3)cc2)S(=O)(=O)c2ccc(Cl)cc2)cc1 | -19.6% (active)
16 | O=C1/C(=C/c2ccccc2[N+](=O)[O-])Oc2ccc(O)cc21 | 20.3% (inactive)
17 | COc1ccc2c(c1)O/C(=C/c1ccc(OCC(=O)Nc3ccc(S(N)(=O)=O)cc3)cc1)C2=O | 86.3% (inactive)
18 | Cc1ccc(CCCC(=O)O)c(C)c1 | 91.7% (inactive)

Row | Structure (SMILES) | growth
19 | O=C1c2cc(Br)ccc2-n2c1nc1cc(Br)ccc1c2=O | 76.6% (inactive)
20 | N#Cc1c(-c2ccccc2)nc(SCc2nnc(-c3ccc(Cl)cc3)o2)[nH]c1=O | 103% (inactive)
21 | CC(C)N1CCN(Cc2ccc3c(NNC(=O)c4ccccc4)nc4cc(F)ccc4n23)CC1 | -14.3% (active)
22 | COc1ccc(-c2cc3c(nn2)-c2ccccc2C3=O)cc1 | -4.8% (active)
23 | Cc1cc(N2CCN(C)CC2)nc(NCc2cc(Nc3ccnc4cc(Cl)ccc34)ccc2F)n1 | -60.4% (active)
24 | CCN1CCN(c2nc(C)cc(N(CCNc3ccnc4cc(Cl)ccc34)Cc3ccc4c(c3)OCO4)n2)CC1 | -65.3% (active)
25 | CCN1C(=O)N(CC)C2Nn3c(s/c(=C\c4ccc(OC)cc4)c3=O)=NC21 (stereo unspecified) | 14.1% (inactive)
26 | N#Cc1c(-c2ccc(Cl)cc2)nc(NN=Cc2cccc(O)c2)nc1N1CCOCC1 | 87.4% (inactive)
27 | CC(=O)OCC(=O)C1(O)C(C)CC2C3C=C(C)C4=Cc5c(cnn5-c5ccccc5)CC4(C)C3C(O)CC21C (stereo unspecified) | -10.9% (active)
28 | Brc1ccc2c(c1)c(-c1nc(-c3c[nH]c4ncccc34)cs1)cn2CCCN1CCCCC1 | -15% (active)
29 | C[C@]12CC[C@H]3[C@@H](CC=C4C[C@@H](O)CC[C@@]43C)[C@@H]1CC[C@@H]2[C@](C)(O)CCc1cccnc1 | 25.3% (inactive)
30 | C[C@@H](c1ccccc1)[C@@H](C(=O)O)c1ccccc1 | 96.7% (inactive)
31 | CCCCCCCCCCCCNC(=S)N/N=C/c1ccccc1O | 53.1% (inactive)
32 | CC1CN(C(C)C)C(=S)N(c2ccccc2)C1=O (stereo unspecified) | 84.3% (inactive)
33 | C#Cc1cccc(NC(=O)Nc2cccc(NC(=O)CCl)c2)c1 | -43.5% [8.25 µM] (active)
34 | O=C(Nc1cccc(Cl)c1)Oc1c(Br)c(Br)c(Br)c(Br)c1Br | 94.1% (inactive)
35 | COc1ccc(-c2nc3sccn3c2/C=C/C(=O)c2cc(F)cc(F)c2)cc1 | 85.8% (inactive)
36 | CC1/C=C/C=C/C=C/C=C/C=C/C=C/C=C/C(O[C@@H]2O[C@H](C)[C@H](O)[C@@H](O)[C@@H]2N)CC(O)C(C(=O)O)C(O)CC(=O)CC(O)CC(O)CC(O)CC(=O)CCCC(=O)CC(=O)OC1C(C)CC(C)C(O)CC(=O)c1ccc(N)cc1 (stereo partly specified) | -89.7% (active)
